# This is one part of a sample in which hits are shown more often than they occur.
# miR122 inh: activators of miR-122 sensor in Huh7 cells | Huh7 psiCHECK-miR122 Renilla luciferase sensor, 48 h | activation, % at 12.5 µM | 340,000 compounds, 0.14% hits;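 active means mean activation of 30% or more, with every replicate also reaching 30%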;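 further: 0% = median of neutral control wells and 100% = median of positive control wells; higher luciferase signal means stronger suppression of miR-122 activity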
# * marks the source's active call; other numbers are inactive results.
SMILES,miR122 inh
C[C@H]1CN([C@@H](C)CO)S(=O)(=O)c2ccc(-c3ccccc3)cc2O[C@H]1CN(C)Cc1cncnc1,0.6
C[C@H](CO)N1C[C@H](C)[C@H](CN(C)C(=O)C2CCOCC2)Oc2ncc(-c3ccncc3)cc2C1=O,3.1
COc1cccc(-c2cnc3c(c2)C(=O)N([C@@H](C)CO)C[C@H](C)[C@@H](CN(C)Cc2cccnc2)O3)c1,-0.4
CCN(C[C@H]1[C@H](c2ccccc2)[C@@H](CO)N1C(=O)COC)S(C)(=O)=O,-91.7
COc1ccccc1-c1ccc2c(c1)O[C@@H](CN(C)S(=O)(=O)c1ccc(C)cc1)[C@H](C)CN([C@@H](C)CO)S2(=O)=O,3.4
COc1cccc(NC(=O)N(C)C[C@@H]2Oc3ncc(C#Cc4ccccc4)cc3C(=O)N([C@H](C)CO)C[C@H]2C)c1,-2.0
C[C@@H]1CN([C@H](C)CO)C(=O)c2cc(-c3ccccc3)cnc2O[C@@H]1CN(C)C(=O)Nc1ccccc1,5.0
COCC(=O)N(C)C[C@@H]1Oc2ncc(C#Cc3ccccc3OC)cc2C(=O)N([C@@H](C)CO)C[C@@H]1C,6.4
CO[C@H]1CN(C)C(=O)c2cc(NC(=O)c3ccc(F)cc3)ccc2OC[C@@H](C)N(C)C[C@@H]1C,-0.8
C[C@@H]1CN([C@H](C)CO)S(=O)(=O)c2ccc(C#Cc3ccccc3)cc2O[C@H]1CN(C)C(=O)Nc1ccccc1,-0.8
CCC(=O)Nc1ccc2c(c1)OC[C@H](C)N(C(=O)c1ccccc1F)C[C@H](C)[C@@H](OC)CN(C)C2=O,2.3
CC(C)C#Cc1ccc2c(c1)O[C@@H](CN(C)C(=O)CC1CC1)[C@H](C)CN([C@H](C)CO)S2(=O)=O,2.6
C/C=C/c1ccc2c(c1)O[C@@H](CN(C)C(=O)c1cccnc1)[C@@H](C)CN([C@@H](C)CO)S2(=O)=O,-2.6
C[C@@H]1CN([C@@H](C)CO)C(=O)c2cc(C3=CCCCC3)cnc2O[C@H]1CN(C)C(=O)Cc1ccccc1,-5.0
COc1cccc(NC(=O)N(C)C[C@@H]2Oc3ncc(C#Cc4ccccc4)cc3C(=O)N([C@@H](C)CO)C[C@@H]2C)c1,-1.7
COc1ccc(-c2cnc3c(c2)C(=O)N([C@H](C)CO)C[C@H](C)[C@H](CN(C)C(=O)C2CCOCC2)O3)cc1,-3.9
C[C@H]1CN([C@@H](C)CO)S(=O)(=O)c2ccc(-c3cccc(C(=O)N(C)C)c3)cc2O[C@@H]1CN(C)C(=O)Nc1ccccc1,-15.6
C[C@@H]1CN([C@H](C)CO)S(=O)(=O)c2ccc(Br)cc2O[C@@H]1CN(C)S(C)(=O)=O,-3.1
C[C@H]1CN([C@@H](C)CO)C(=O)c2cc(C#CC3CCCC3)cnc2O[C@@H]1CN(C)C(=O)C1CCC1,-3.6
COc1ccccc1-c1cnc2c(c1)C(=O)N([C@H](C)CO)C[C@@H](C)[C@H](CN(C)Cc1ccccc1)O2,-5.1
COc1cccc(/C=N/Nc2ccc([N+](=O)[O-])cn2)c1O,32.7*
C[C@@H]1CN([C@@H](C)CO)S(=O)(=O)c2ccc(C#Cc3ccc(F)cc3)cc2O[C@H]1CN(C)S(=O)(=O)c1cn(C)cn1,-2.5
C[C@@H]1CN([C@H](C)CO)C(=O)c2cc(Br)cnc2O[C@H]1CN(C)Cc1cccc(F)c1,5.0
C[C@@H]1CN([C@@H](C)CO)S(=O)(=O)c2ccc(/C=C/c3ccccc3)cc2O[C@@H]1CN(C)C(=O)Nc1cccc(F)c1,-35.2
CO[C@@H]1CN(C)C(=O)c2cc(NC(=O)c3ccc(F)cc3)ccc2OC[C@@H](C)N(C)C[C@H]1C,-3.1
SMILES,miR122 inh
COc1cccc(NC(=O)N(C)C[C@@H]2Oc3cc(-c4cccc(C(=O)N(C)C)c4)ccc3S(=O)(=O)N([C@H](C)CO)C[C@H]2C)c1,-1.4
C[C@H]1CN([C@@H](C)CO)C(=O)c2cc(C3=CCCC3)cnc2O[C@@H]1CN(C)C(=O)C1CCCCC1,2.7
C[C@@H]1CN([C@@H](C)CO)S(=O)(=O)c2ccc(C#Cc3ccccn3)cc2O[C@H]1CN(C)Cc1ccc(F)cc1,1.0
C[C@H]1CN([C@@H](C)CO)C(=O)c2cc(C#Cc3ccccn3)cnc2O[C@@H]1CN(C)C(=O)CCN1CCCCC1,-2.9
C[C@@H]1CN([C@H](C)CO)S(=O)(=O)c2ccc(C3=CCCCC3)cc2O[C@H]1CN(C)S(C)(=O)=O,5.8
C[C@@H]1CN([C@@H](C)CO)C(=O)c2cc(-c3cccnc3)cnc2O[C@H]1CN(C)C(=O)Nc1ccc(F)cc1,-7.8
CC(=O)N1[C@H](CNC(=O)C2CC2)[C@H](c2ccc(-c3ccccc3)cc2)[C@@H]1CO,-150.0
Cc1nn(Cc2ccc(Cl)c(Cl)c2)c(C)c1NC(=O)c1sc2ccccc2c1Cl,32.3*
C[C@H](O)C#Cc1cnc2c(c1)C(=O)N([C@H](C)CO)C[C@H](C)[C@H](CN(C)Cc1cncnc1)O2,2.6
CCCNC(=O)Nc1ccc2c(c1)OC[C@@H](C)N(C)C[C@H](C)[C@H](OC)CN(C)C2=O,0.0
CCCCCCOc1ccc(/C(C)=N/NC2=NCCN2)cc1,64.8*
COC(=O)C[C@H]1CC[C@@H]2[C@@H](COc3ccc(NC(=O)c4cscn4)cc3C(=O)N2C)O1,45.0*
CCCNC(=O)C[C@H]1CC[C@H]2[C@H](COc3ccc(NC(=O)c4ccc5c(c4)OCO5)cc3C(=O)N2C)O1,-121.7
CCCNC(=O)N(C)C[C@@H]1Oc2cc(C#CCOC)ccc2S(=O)(=O)N([C@@H](C)CO)C[C@H]1C,-19.1
CC(C)C(=O)Nc1ccc2c(c1)C(=O)N(C)[C@H]1CC[C@@H](CC(=O)NCC3CC3)O[C@@H]1CO2,-91.7
O=C(N/N=C/c1sc2ccccc2c1O)c1ccccc1,40.6*
CNC(=O)C[C@H]1CC[C@@H]2[C@H](COc3ccc(NC(=O)c4cccc(OC)c4)cc3C(=O)N2C)O1,83.3*
CC(C)CC#Cc1cnc2c(c1)C(=O)N([C@H](C)CO)C[C@H](C)[C@@H](CN(C)C(=O)Nc1cc(F)ccc1F)O2,9.8
C[C@@H]1CN([C@@H](C)CO)S(=O)(=O)c2ccc(Br)cc2O[C@@H]1CN(C)S(C)(=O)=O,-4.2
C[C@H]1CN([C@@H](C)CO)S(=O)(=O)c2ccc(C#CCC3CCCC3)cc2O[C@@H]1CN(C)C(=O)CC1CC1,-38.0
CNc1nc(NCCOc2ccccc2)c2sccc2n1,36.8*
COc1ccccc1S(=O)(=O)N(C)C[C@@H]1Oc2ncc(-c3ccc(C)cc3)cc2C(=O)N([C@@H](C)CO)C[C@H]1C,3.6
C[C@@H]1CN([C@@H](C)CO)S(=O)(=O)c2ccc(-c3cncnc3)cc2O[C@H]1CN(C)C(=O)Cc1cccnc1,-1.0
CCOC(=O)/C(=C\C=C1/Sc2ccccc2N1CC)C(C)=O,52.1*
COCC(=O)N(C)C[C@H]1Oc2ncc(/C=C/c3ccccc3)cc2C(=O)N([C@@H](C)CO)C[C@@H]1C,-3.0
SMILES,miR122 inh
CCC(=O)N1[C@H](CN(C(C)C)S(C)(=O)=O)[C@@H](c2ccccc2)[C@@H]1CO,91.7*
CCCN(C)C[C@H]1Oc2cc(-c3ccc(OC)cc3)ccc2S(=O)(=O)N([C@H](C)CO)C[C@H]1C,-76.7
CCN(CC)CCOc1cccc(C(C)C)c1,35.8*
C[C@H]1CN([C@@H](C)CO)C(=O)c2cc(-c3ccc(C(=O)N(C)C)cc3)cnc2O[C@@H]1CN(C)Cc1ccc(C(=O)O)cc1,2.8
CC(C)NC(=O)Nc1ccc2c(c1)CC(=O)N([C@H](C)CO)C[C@H](C)[C@H](CN(C)Cc1ccc(C(=O)Nc3ccccc3N)cc1)O2,-113.6
C[C@@H]1CN([C@H](C)CO)C(=O)c2cc(-c3ccncc3)cnc2O[C@H]1CN(C)C(=O)Cc1cccnc1,1.0
CO[C@H]1CN(C)C(=O)c2cc(NS(=O)(=O)c3ccccc3)ccc2OC[C@@H](C)N(C)C[C@H]1C,-0.7

# Screening data deposited in PubChem by Broad Institute.
